Test results reported in PubChem BioAssay (NCI).
Compounds without any hit were thinned out: in the full panel of roughly 79,000, 15% have a hit. A number with no mark means an inactive call. Active and inactive are the calls of the source. Cut-off read from the data, not from the text of the source: active = growth inhibition above about 70%; inactive = the rest.

Key:
[1] = NCI Yeast Anticancer Drug Screen. Data for the rad50 strain (AID 155);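 note: 0% = growth of vehicle-only cultures of the same strain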; conditions: S. cerevisiae rad50 strain growth inhibition; at 50.0 µM; hits give high values
In short: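 Genetically altered yeast (DNA repair pathway); compound treatment; growth inhibition vs vehicle ctrl.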

[2] = NCI Yeast Anticancer Drug Screen. Data for the mec2-1 strain (AID 157); conditions: S. cerevisiae mec2-1 strain, at 50.0 µM, hits give high values
In short: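 Each compound was tested on mec2-1 yeast, a strain altered in DNA damage repair or cell cycle control. Growth inhibition is reported relative to vehicle.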

[3] = NCI Yeast Anticancer Drug Screen. Data for the sgs1 mgt1 strain (AID 161);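 note: 0% = growth of cultures given vehicle only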; conditions: S. cerevisiae sgs1 mgt1 strain, at 50.0 µM, hits give high values
In short: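 Test agents were incubated with a DNA-repair-mutant yeast strain. Growth was then read and compared against vehicle-treated controls.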

[4] = NCI Yeast Anticancer Drug Screen. Data for the cln2 rad14 strain (AID 165);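 note: 0% = growth equal to vehicle treated cultures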; conditions: S. cerevisiae cln2 rad14 strain, at 50.0 µM, hits give high values
In short: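 Test compounds were added to cln2 rad14 yeast cultures; inhibition of growth was then determined by comparison with vehicle treatment.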

[5] = NCI Yeast Anticancer Drug Screen. Data for the bub3 strain (AID 167); conditions: S. cerevisiae bub3 mutant strain, at 50.0 µM, hits give high values
In short: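 Yeast carrying a defined mutation is treated with each compound, and growth is compared with that of vehicle-exposed cells to give inhibition.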

[6] = NCI Yeast Anticancer Drug Screen. Data for the mlh1 rad18 strain (AID 175); conditions: S. cerevisiae mlh1 rad18 strain growth inhibition; at 50.0 µM; hits give high values
In short: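 Inhibition values reflect reduced growth of mutant yeast versus vehicle-treated controls following compound exposure; the mutations affect DNA damage repair.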

| SMILES | growth inhibition [1] | growth inhibition [2] | growth inhibition [3] | growth inhibition [4] | growth inhibition [5] | growth inhibition [6] |
| --- | --- | --- | --- | --- | --- | --- |
| CN(C)c1ccc([N+](=O)[O-])cc1 | -76.2% | -24% | -61.6% | -43.1% | -9.2% | -57.4% |
| CCN1CCCN(CC)C1=O | 6.1% | 4.15% | -4.4% | -30.4% | -0.45% | 0.1% |
| CCCOC(=O)CCCC1=NC2=CC=CC3=NC(C)=NC(=N1)N23 | -10.3% | -3.4% | -7.45% | -45.1% | -38.1% | -7.45% |
| O=C(O)/C=C/C(=O)Nc1ccc2c(c1)-c1ccccc1C2=O | 15.9% | 14.4% | 17.9% | 5.25% | 5.15% | 16.6% |
| CC(=O)OCC1C(OC(C)=O)C(OC(C)=O)C(n2cnc3c(N)ncnc32)N1C(C)=O (stereo unspecified) | 17.1% | 3.75% | 16.3% | 11.4% | 1.5% | 4.35% |
| CCCCc1ccc(O)c(CN(CC)CC)c1 | 10.8% | -8.2% | -11.6% | -23.6% | -6.8% | -2.9% |
| CSc1nc(N)c(NS(=O)(=O)c2ccc([N+](=O)[O-])cc2)c(=O)[nH]1 | 4.35% | -8.05% | 5.65% | -3.95% | 10.1% | 14.1% |
| COc1cccc(C2=NC(C(C)C)CO2)c1OC (stereo unspecified) | -11.3% | -16.4% | -15.8% | 19.9% | -8.35% | -4.35% |
| COc1ccccc1-c1nc2ccccc2c(=O)[nH]1 | 12.8% | -25.9% | -14.1% | 8.5% | 6.4% | 2.25% |
| CC(C)CC1=C(C(=O)c2ccoc2)CC(C)C1 (stereo unspecified) | 6.55% | -7.6% | -18.9% | 12.1% | 25.9% | -7.1% |
| COC(=O)c1cc2/c(=N/O)c3ccccc3sc2o1 | -0.45% | -23.1% | -2.1% | 0.75% | -16.4% | -28.8% |
| O=C(NCCCCCCNC(=O)C1CCCN1C(=O)OCc1ccccc1)C1CCCN1C(=O)OCc1ccccc1 (stereo unspecified) | 0.6% | -24.2% | -8.15% | -1.9% | -5.7% | 6.4% |
| CCOC(=O)c1ccc(N[C@@H]2c3cc4c(cc3C(c3cc(OC)c(O)c(OC)c3)[C@H]3C(=O)OCC32)OCO4)cc1 (stereo partly specified) | 85.6% (active) | 91.7% (active) | 89.2% (active) | 87.5% (active) | 88% (active) | 88.8% (active) |
| C=C1CCC1 | 1.05% | -11.5% | -14.7% | 10.6% | 6.05% | -3.35% |
| Cc1c(Cl)cc(C(C)(C)C)c(O)c1Cc1c(C)c(Cl)cc(C(C)(C)C)c1O | 19.4% | -8.3% | -46.6% | 12.3% | 0% | 1.95% |
| COc1cc(C(=O)NC(=S)Nc2csc(-c3ccc(F)cc3)n2)cc(OC)c1OC | 14.9% | -12.8% | 8.65% | 16.9% | -0.75% | 11.7% |
| Cc1ccc(NC(=O)Nc2ccccc2Cl)cc1Cl | 12.6% | 17.5% | 6.1% | -20.4% | 4.75% | -4.55% |
| NNc1ncnc2c1ncn2Cc1ccccc1 | 1.65% | -3.1% | 1.75% | -2.05% | -22.6% | -14.4% |
| COc1ccc(/C=N/NC(=O)/C(C#N)=C/c2ccc(OC)cc2)cc1 | 23.1% | 19.1% | 3.7% | -11.5% | 19.4% | 16.4% |
| C1CC2CC1CC2C1CO1 (stereo unspecified) | 3.45% | -6.15% | 4.85% | 0.75% | 0.5% | 4.7% |
| c1ccc(-c2nn(-c3ccccc3)[n+](-c3ccccc3)n2)cc1 | 5.4% | 1.15% | 21.9% | 24.1% | 30.7% | 4.35% |

| SMILES | growth inhibition [1] | growth inhibition [2] | growth inhibition [3] | growth inhibition [4] | growth inhibition [5] | growth inhibition [6] |
| --- | --- | --- | --- | --- | --- | --- |
| NC(CO)CSCc1ccccc1 (stereo unspecified) | 1.65% | 1.6% | 11.6% | -4.4% | 13.3% | -0.65% |
| NC(CSS(=O)(=O)O)=NCCCCC1CCCCC1 | -6.3% | -2.75% | 7.35% | -6.25% | 0.1% | 16.4% |
| Nc1ccc(S(=O)(=O)c2cnc(N)s2)cc1 | -4% | 4.25% | 27.8% | -3.25% | -11.2% | 11.4% |
| COC1OCC(OS(C)(=O)=O)C(OS(C)(=O)=O)C1OS(C)(=O)=O (stereo unspecified) | -22.5% | -6.1% | -26.1% | -55.2% | -1% | -2.85% |
| CC(=O)c1c(-c2ccc(Cl)cc2)c(-c2ccc(Cl)cc2)nn(CCNC(C)C)c1=O | 96.7% (active) | 98.4% (active) | 95.8% (active) | 88.9% (active) | 80.5% (active) | 95% (active) |
| O=c1c2ccccc2sc2nc(CCl)nn12 | 6.2% | 4.25% | 8.2% | 16.8% | 2.05% | 47.2% |
| CCN(CC)CCOC(=O)c1ccc(Cl)c(Cl)c1 | 13.8% | -5.9% | 19.9% | -46.3% | -6.6% | -9.4% |
| CC(=O)Nc1ccc(Cc2ccc(Cl)cc2)cc1 | 5.6% | 0.7% | 5.7% | 10.8% | -9.8% | -2.6% |
| O=C(N/N=C/c1ccc(Cl)cc1Cl)c1ccccc1 | -13.8% | -1.65% | -2.95% | -5.1% | -8.65% | -3.9% |
| CC(C)(C)CC(C)(C)c1ccc(OCCOc2ccc(S(=O)(=O)O)cc2[N+](=O)[O-])cc1 | 68.8% | 30.9% | 71.7% (active) | 1.65% | -8.85% | 37.2% |
| CN(C)c1ccc(-c2c(C#N)c(O)n(NS(=O)(=O)c3ccccc3)c(=O)c2C#N)cc1 | -28.9% | -10.7% | -14.2% | 13.9% | -21.4% | -14.2% |
| O=C1C=C(Nc2nc(C(=O)O)cc(=O)[nH]2)c2ccccc2C1=O | 8.7% | -15.2% | -29.3% | 15.9% | -25.6% | -24.6% |
| CCOC(=O)CNC(=O)CNC(=O)CNC(=O)CN | 0.1% | 2.5% | 15.8% | -20.4% | -3.85% | -16.6% |
| COc1ccc(N=Cc2ccc(OC(=O)c3ccccc3)c(OC)c2)cc1 | 2.15% | 0.5% | 0.55% | -0.8% | 13.3% | -23.5% |
| NC(=S)N/N=C/c1cc(=O)c2cc(Cl)ccc2o1 | -0.05% | 11.8% | 42.3% | 45.8% | 7.95% | 55% |
| CC1=NN(c2cc(Cl)c(S(=O)(=O)O)cc2Cl)C(=O)C1N=Nc1ccc(S(=O)(=O)O)cc1 (stereo unspecified) | -6.3% | -19.8% | -8% | 2.05% | -5.8% | -0.9% |
| CCOC(=O)CN=c1nc(SC)sc2c(C(=O)OCC)nc(Sc3ccccc3)n12 | 1.25% | -7.25% | 1.55% | 13.6% | -11.4% | 8.65% |
| CN1C(=O)/C(=N/N(c2ccccc2)c2ccccc2)c2ccccc21 | -5.4% | 26.6% | -3.85% | -3.55% | 21.2% | 5.5% |
| CCCCCCOC(=O)C(O)C(C)(Cl)c1ccccc1 (stereo unspecified) | 11.3% | 9.9% | 4.6% | 15.9% | 12.6% | 13.7% |
| CCCCCC(=O)OCCN(C)C | -7.15% | -24.2% | -4.45% | 21.1% | -13.5% | 24.9% |
